Bioassay records as filed in PubChem BioAssay.
Only some compounds are listed: those with a hit (about 1.4% of all), similar ones and a draw of the others.
Mm-Cpn inhibitor = Inhibitors of TCP-1 ring complex (TRiC) of Methanococcus maripaludis (MmCpn): qHTS | purified Mm-Cpn ATPase, ADP Transcreener TR-FRET | AID 504842, 2011 | Potency, µM (doses to about 76.9 µM), without a hit: top-dose activity, negative = inhibition, hits mostly inhibitors | Chaperonin Mm-Cpn (Methanococcus maripaludis) | 330,000 compounds, 0.031% hits; also: potency is read from the fitted curve at half-maximal effect; % is scaled to controls: 0 for no effect and ±100 for the full control effect; nearly all actives have a fitted effect of over 80% in size
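Eu-cryptate anti-ADP/ADP-d2 competition gives a ratio inversely related to ADP. Enzyme at 25 nM was pre-exposed to compound for 10 min, then given 10 uM ATP for 30 min, 37°C throughout.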
ASM inhibitor = Inhibitors of Secretory Acid Sphingomyelinase (S-ASM): qHTS; Sphingomyelin phosphodiesterase (Homo sapiens), P17405; placental ASM, HMU-PC fluorogenic substrate, 60 min; Potency, µM (series often up to 57.5 µM), inactives show at the highest dose activity change, negative = inhibition, hits mostly inhibitors; 340,000 compounds, 0.006% hits; also: potency is read from the fitted curve at half-maximal effect
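Fluorescence read-out (Ex 386 nm, Em 447 nm) after stopping the reaction at pH 10. Enzyme: ASM from human placenta; substrate HMU-PC0, 9 uM final; 60 min, 37 °C. Compound preincubation 10 min, ambient temperature.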
ALOX12 inh = Primary qHTS assay for inhibitors of human arachidonate 12S-lipoxygenase (ALOX12): Round 2; purified 12hLO, xylenol orange hydroperoxide absorbance; 580,000 compounds, 1.1% hits; Polyunsaturated fatty acid lipoxygenase ALOX12 (Homo sapiens), P18054; Potency, µM (highest dose often 108 µM), without a hit: at the top dose activity change, negative = inhibition, most hits filed as inhibitors; also: potency is read from the fitted curve at half-maximal effect; % is scaled to controls: 0 for no effect and ±100 for the full control effect
Target sequence (P18054 whole entry, looked up): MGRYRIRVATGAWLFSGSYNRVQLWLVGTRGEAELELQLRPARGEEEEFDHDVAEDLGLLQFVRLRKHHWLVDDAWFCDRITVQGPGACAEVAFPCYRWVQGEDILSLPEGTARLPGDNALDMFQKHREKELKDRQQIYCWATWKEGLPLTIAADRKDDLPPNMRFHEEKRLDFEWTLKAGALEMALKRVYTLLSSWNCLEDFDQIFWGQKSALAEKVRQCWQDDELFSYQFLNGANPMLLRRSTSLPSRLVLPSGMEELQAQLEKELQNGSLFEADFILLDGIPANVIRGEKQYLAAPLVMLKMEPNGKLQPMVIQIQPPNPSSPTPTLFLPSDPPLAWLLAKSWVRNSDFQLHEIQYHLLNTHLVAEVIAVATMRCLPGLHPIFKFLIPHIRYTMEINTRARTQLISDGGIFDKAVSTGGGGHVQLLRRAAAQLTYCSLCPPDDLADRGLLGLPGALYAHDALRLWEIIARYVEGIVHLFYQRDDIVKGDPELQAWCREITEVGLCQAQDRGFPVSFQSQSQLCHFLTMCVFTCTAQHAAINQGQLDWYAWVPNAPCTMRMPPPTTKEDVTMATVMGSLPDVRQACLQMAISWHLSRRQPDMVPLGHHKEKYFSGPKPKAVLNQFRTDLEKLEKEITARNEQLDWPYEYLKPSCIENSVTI
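Purified human 12hLO (150 nM final) in 25 mM Hepes, 0.01% Triton X-100, pH 7.0 was preincubated 15 min at room temperature with compound. Then 40 uM arachidonic acid was added, 30 min. Hydroperoxide was read by Fe-XO absorbance ratio 573/405 nm.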
CCT modulator = High-Throughput Screening for Modulators of Cytosolic Chaperonin Activity; purified chaperonin ATPase assay, HTRF ADP detection, 30 min; 360,000 compounds, 0.3% hits; activity change, % (no concentration beside the values), hits read low; in the data active = activity change below about -30%; also: % is scaled to controls: 0 for no effect and ±100 for the full control effect
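TRiC at 40 or 20 nM final (batch-dependent) in 30 mM Tris pH 7.4, 100 mM KCl, 5 mM MgCl2, 1 mM DTT, with compound at single 76 uM and 10 uM ATP, 30 min at 37 deg C. ADP detected by HTRF Transcreener, 665/615 ratio.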
p53 reactivator = qHTS assay for re-activators of p53 using a Luc reporter | Potency, µM (titrated, usually from 92.2 µM), inactives show at the highest dose activity change, positive = activation, hits mostly activators | H1299 p53-A138V BP100-luciferase reporter, luminescence, 24 h | 320,000 compounds, 0.063% hits; also: potency is read from the fitted curve at half-maximal effect; % of control where 0% means no effect; nearly all actives have a fitted effect of over 45% in size
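H1299 (p53-null), stable ts p53-A138V + BP100-Luc; 1000 cells/well, Opti-MEM/10% FBS; cpd 4 pt, 1:5; 24 h, 37 deg C, 5% CO2; detection reagent 10 min RT; luminescence.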
PINK1 expr mod = A Quantitative High throughput Screen to Identify Chemical Modulators of PINK1 Expression | PINK1 immunofluorescence, high-content cytometry, 24 h | Potency, µM (doses to about 76.6 µM), without a hit: at the highest dose activation (PINK1 increase), most hits filed as activators | 410,000 compounds, 0.2% hits; active = well fitted activation curve with a large enough effect; inconclusive = small, poorly fitted or top-dose-only effect; cell line not stated here; also: potency is read from the fitted curve at half-maximal effect; % of control where 0% means no effect; nearly all actives have a fitted effect of over 65% in size
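Fluorescence from anti-PINK1 antibody, together with nuclear and cell stains, was scanned on a laser-scanning cytometer. Before staining, stable-line cells were incubated 24 hours with compounds at 5 concentrations; primary antibody 12 h at 10 degrees C.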
Active calls of the source: *; ? = inconclusive; / = no result given. Unless noted, calls follow the shape of the dose curve; as a rule, active = well fitted curve in the direction sought with a large enough effect; inconclusive = small, poorly fitted or top-dose-only effect, or another doubt; inactive = no such curve, though single readings can be large; an effect the other way counts as inactive or inconclusive.

SMILES | Mm-Cpn inhibitor | ASM inhibitor | ALOX12 inh | CCT modulator | p53 reactivator | PINK1 expr mod
Cc1ccc(-c2csc(/C=C/c3ccc(C#N)cc3)n2)cc1 | / | / | -2% | / | / | /
CSCCC(NC(=O)[C@@H](NC(=O)c1ccc(C)cc1)C(C)C)c1nnc2ccccn12 (some centres not stated) | / | / | -17% | / | / | /
Oc1cc2ccccc2cc1-c1n[nH]c(=S)n1Cc1ccco1 | -12% | 218% | 40µM* | -2 | 0% | 0%
CCOc1ccc2nc(N3C(=O)CNC3=S)sc2c1 | -2% | 1% | 0% | -1 | ? | 1%
COc1ccccc1C1/C(=C(/O)c2ccccc2)C(=O)C(=O)N1CC(C)O (configuration not stated) | 1% | -3% | 3.5µM* | 0 | 1% | 0%
CC(C#N)OC(=O)c1ccc(CNC(=O)OC(C)(C)C)cc1 (configuration not stated) | / | / | -1% | / | / | /
O=C(CCNC(=O)c1ccccc1)Nc1ccc(F)c(Cl)c1 | -1% | 3% | -7% | -2 | -18% | 2%
CS(=O)(=O)Nc1cccc(-c2cncnc2-n2ccnc2)c1 | / | / | ? | / | / | 0%
COc1ccc(-c2n[nH]c(=S)n2-c2ccc(C)cc2C)cc1 | -16% | -1% | 6.3µM* | 1 | 4% | 0%
Cc1sc(NC(=O)CSc2nnc(-c3ccc(F)cc3)o2)c(C#N)c1C | 0% | -3% | 8% | -50* | 23% | 0%
CCC1C(=O)C(CC)C(c2ccccc2)NC1c1ccccc1 (configuration not stated) | 0% | 2% | -9% | -50* | -5% | ?
N#Cc1c(SCC(=O)Nc2ccc(Cl)cc2Cl)sc2c(O)cc(=O)[nH]c12 | -14% | -21% | -20% | -1 | 11% | 32µM*
Oc1ccccc1-n1cccc1 | / | / | -23% | / | / | /
C=CCc1ccccc1OCC(=O)OCCNC(=O)c1cccnc1 | -2% | 0% | 40µM* | -1 | -9% | -1%
O=C(CCc1ncc(-c2ccccc2F)o1)Nc1ccncc1 | / | / | 14% | / | / | /
CC1CCN(S(=O)(=O)c2ccc(C(=O)Nc3nc(-c4ccccc4)cs3)cc2)CC1 | / | / | -16% | / | / | /
CCOC(=O)C1=C(CNc2ccc(C)c(Cl)c2)NC(=O)NC1c1ccc(Cl)cc1 (configuration not stated) | / | / | 8.9µM* | / | / | /
CCC(C)(C)C(=O)N1CCC2(CC1)CC(N(Cc1ccc(F)cc1)C1CC1)CCO2 (configuration not stated) | / | / | 1% | / | / | /
O=S(=O)(c1cccc(-c2nnc(-c3ccc(Br)cc3)o2)c1)N1CCCCCC1 | -3% | 0% | 0% | -58* | 5% | /
COC(=O)c1c(-c2ccc(OC)cc2)sc2cc3c(cc12)OCO3 | 50µM* | 105% | 15% | -2 | ? | 1%
COc1nccnc1NS(=O)(=O)c1ccc(NC(=S)NC(=O)c2cccnc2)cc1 | 0% | -1% | -24% | -1 | -2% | 0%
Oc1ccc(/C=N/Nc2ccc3ccccc3c2)c(O)c1 | 0% | 20% | -24% | -10 | 5% | 3%
